{"source": "PubChem BioAssay (NCATS)", "note": "Inconclusive results are not listed. The source made the active and inactive calls. Calls come from the whole dose curve; as a rule, active = well fitted curve in the direction sought with a large enough effect; inconclusive = small, poorly fitted or top-dose-only effect, or another doubt; inactive = no such curve, though single readings can be large; an effect the other way counts as inactive or inconclusive.", "data": [{"experiment": "S16 Schwann cell viability assay (CellTiter-Glo assay) (AID 624031);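 note: cellular ATP luminescence as a viability measure; plate controls were DMSO-treated cells for no effect and cell-free wells for full effect; nearly all actives have a fitted effect of over 70% in size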", "conditions": "S16 rat Schwann cells viability, 24 h; series mostly up to 57.5 µM; activity change, negative = cytotoxicity: at the top concentration", "outline": "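Native S16 rat Schwann cells in DMEM/10% FBS without phenol red were incubated overnight, then exposed to compounds for 24 h at 37 °C/5% CO2. Viability was read as ATP luminescence (CellTiter-Glo), normalized to no-cell wells and DMSO (0%).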", "values": [{"smiles": "CCCC(C)C1(CC)C(=O)NC(=O)NC1=O", "note": "(stereo unspecified)", "activity change, negative = cytotoxicity": "7.33% (inactive)"}, {"smiles": "CCN(CC)C(=O)/C(Cl)=C(\\C)OP(=O)(OC)OC", "activity change, negative = cytotoxicity": "14.6% (inactive)"}, {"smiles": "CC(=O)OO", "activity change, negative = cytotoxicity": "4.59% (inactive)"}, {"smiles": "C=CCN1CC[C@]23c4c5ccc(O)c4O[C@H]2[C@@H](O)C=C[C@H]3[C@H]1C5", "activity change, negative = cytotoxicity": "0% (inactive)"}, {"smiles": "NCC(O)c1cccc(O)c1", "note": "(stereo unspecified)", "activity change, negative = cytotoxicity": "7.98% (inactive)"}, {"smiles": "CCC1(c2ccccc2)C(=O)NC(=O)N(C)C1=O", "note": "(stereo unspecified)", "activity change, negative = cytotoxicity": "-3.77% (inactive)"}, {"smiles": "C=CCC1(C(C)CCC)C(=O)N=C(S)NC1=O", "note": "(stereo unspecified)", "activity change, negative = cytotoxicity": "-1.79% (inactive)"}, {"smiles": "C#CC(C)(O)CC", "note": "(stereo unspecified)", "activity change, negative = cytotoxicity": "-6.08% (inactive)"}, {"smiles": "CCOc1ccc2c3c1O[C@H]1[C@@H](O)C=C[C@H]4[C@@H](C2)N(C)CC[C@@]341", "activity change, negative = cytotoxicity": "-18.9% (inactive)"}, {"smiles": "CCCCNCC(O)c1ccc(O)cc1", "note": "(stereo unspecified)", "activity change, negative = cytotoxicity": "-0.963% (inactive)"}, {"smiles": "S=C(S)N1CCNCC1", "activity change, negative = cytotoxicity": "0% (inactive)"}]}, {"experiment": "S16 Schwann cell PMP22 intronic element firefly luciferase assay (AID 624032); note: nearly all actives have a fitted effect of over 30% in size; note: potency is the fitted concentration of half-maximal effect;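 for activity change, negative = inhibition: plate controls were DMSO for no effect and PTC124 positive control mean for full effect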", "conditions": "S16 rat Schwann cells, PMP22 element FLuc, 24 h; series mostly up to 57.5 µM; activity change, negative = inhibition: at the top concentration", "outline": "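Luciferase reporter of PMP22 intronic-element expression in stably transfected S16 rat Schwann cells, read by ONE-Glo luminescence after 24 h compound exposure at 37 C. Activity scaled between DMSO (0%) and positive-control PTC124; concentration-effect curves quality-classified.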", "values": [{"smiles": "CCCC(C)C1(CC)C(=O)NC(=O)NC1=O", "note": "(stereo unspecified)", "activity change, negative = inhibition": "-15.1% (inactive)"}, {"smiles": "CC(=O)OO", "activity change, negative = inhibition": "-0.791% (inactive)"}, {"smiles": "C=CCN1CC[C@]23c4c5ccc(O)c4O[C@H]2[C@@H](O)C=C[C@H]3[C@H]1C5", "activity change, negative = inhibition": "-21.7% (inactive)"}, {"smiles": "NCC(O)c1cccc(O)c1", "note": "(stereo unspecified)", "activity change, negative = inhibition": "-22.7% (inactive)"}, {"smiles": "CCC1(c2ccccc2)C(=O)NC(=O)N(C)C1=O", "note": "(stereo unspecified)", "activity change, negative = inhibition": "17.8% (inactive)"}, {"smiles": "C=CCC1(C(C)CCC)C(=O)N=C(S)NC1=O", "note": "(stereo unspecified)", "activity change, negative = inhibition": "-3.21% (inactive)"}, {"smiles": "C#CC(C)(O)CC", "note": "(stereo unspecified)", "activity change, negative = inhibition": "0.175% (inactive)"}, {"smiles": "CCOc1ccc2c3c1O[C@H]1[C@@H](O)C=C[C@H]4[C@@H](C2)N(C)CC[C@@]341", "Potency": "16.1 µM (active)"}, {"smiles": "CCCCNCC(O)c1ccc(O)cc1", "note": "(stereo unspecified)", "Potency": "1.81 µM (active)"}, {"smiles": "S=C(S)N1CCNCC1", "activity change, negative = inhibition": "-47.4% (inactive)"}]}]}
